# Measurements reported in paper PMC5540273 (PLoS ONE, 2017).
# Legend:
# Conditions in all cases: concentration: 1 μM, replicates: in singlicate; n = 1
# [1] = test system: MAPKAPK5
# [2] = test system: MARK1
# [3] = test system: MARK2
# [4] = test system: MARK3
# [5] = test system: MARK4
# [6] = test system: MAST1
# [7] = test system: T1, MEK1
# T1 construct: gene MAP2K1
# [8] = test system: T2, MEK2
# T2 construct: gene MAP2K2
# [9] = test system: T3, MEK3
# T3 construct: gene MAP2K3
# [10] = test system: T4, MEK4
# T4 construct: gene MAP2K4
# 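Further: KINOMEscan kinase panel screen.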
Compound,%Inh [1],%Inh [2],%Inh [3],%Inh [4],%Inh [5],%Inh [6],%Inh [7],%Inh [8],%Inh [9],%Inh [10]
Cc1ccc(NC(=O)c2ccc(Cl)c(Cl)c2)cc1-c1ccc(C(=O)Nc2ccncc2)cc1 [GSK1398460],0%,7%,0%,0%,16%,0%,0%,0%,0%,0%
CC(=O)Nc1cn2nc(Oc3cccc(NC(=O)c4cccc(C(F)(F)F)c4)c3)ccc2n1,0%,0%,0%,8%,20%,8%,0%,18%,0%,0%
O=C(Nc1n[nH]c2cc(-c3cccs3)ccc12)C1CC1 [SB-731284],4%,47%,21%,0%,35%,6%,47%,24%,51%,46%
Nc1ncnc2scc(-c3ccc(NC(=O)Cc4cc(F)ccc4F)cc3)c12.O=C(O)C(F)(F)F [SB-731254-M],10%,27%,31%,0%,6%,21%,24%,19%,23%,18%
Cc1ccc(-c2ccc3occ(-c4ccc(S(C)=O)cc4)c3c2)nn1 (centres unmarked),0%,0%,14%,16%,4%,0%,0%,4%,0%,0%
Cl.O=C(Nc1ccc(Oc2ccc3[nH]c(NC(=O)c4ccco4)nc3c2)cc1)Nc1cc(C(F)(F)F)ccc1F [GW683134],0%,0%,0%,0%,6%,8%,0%,0%,0%,10%
CN(c1ccc2c(c1)nc(NCc1ccccc1)n2C)c1ccnc(Nc2ccc(CS(C)(=O)=O)cc2)n1.Cl [GW811603],0%,30%,0%,0%,5%,31%,0%,0%,51%,34%
O=C(Nc1n[nH]c2nc(-c3ccccc3O)ccc12)C1CC1 [SB-711880],0%,0%,43%,0%,0%,31%,5%,25%,40%,34%
